The source made the active and inactive calls. The calls were made as follows: active = hit-call score of the fitted dose curve at least 0.9, where 1 is the maximum; inactive = score below 0.9.
These molecules were tested on Glutathione S-transferase M3 (GSTM3), GSTM3 (gene 2947) (assay: LTEA_HepaRG_GSTM3: Life Technologies and Expression Analysis (LTEA) Assay for Glutathione S-transferase M3 (GSTM3) using HepaRG (AID 2283501)). Conditions: mRNA level, 48 h; actives raise or lower the signal.
Procedure, shortened: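 Differentiated HepaRG cells in serum-free induction medium were exposed in duplicate for 48 h to 8 half-log concentrations up to 100 uM in 0.5% DMSO. GSTM3 mRNA was measured by TaqMan qRT-PCR, normalized to ACTB/GAPDH/POLR2A, and fitted bidirectionally versus DMSO.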

Row | Structure (SMILES) | outcome | AC50
1 | C#C[C@]1(O)CC[C@H]2[C@@H]3CCC4=CC(=O)CC[C@@H]4[C@H]3CC[C@@]21CC | inactive | –
2 | O=C(O)c1ccccc1 | inactive | –
3 | COC(=O)c1ccccc1C(=O)O | inactive | –
4 | CC(C)(C)[C@@H](O)[C@@H](Cc1ccc(Cl)cc1)n1cncn1 | inactive | –
5 | c1ccc2[nH]c(-c3cscn3)nc2c1 | inactive | –
6 | N[C@@H](Cc1cc(I)c(Oc2ccc(O)c(I)c2)c(I)c1)C(=O)O | – | 0.613 µM (active)
7 | CCOC(=O)c1ccc(O)cc1 | inactive | –
8 | O=C(Nc1ccc([N+](=O)[O-])cc1Cl)c1cc(Cl)ccc1O | – | 25 µM (active)
9 | COC(=O)c1ccc(I)cc1S(=O)(=O)NC(=O)Nc1nc(C)nc(OC)n1 | inactive | –
10 | CCCN(CCC)C(=O)SCC | inactive | –
11 | CCCCC(CC)COC(=O)c1ccccc1C(=O)O (configuration not stated) | inactive | –
12 | C[C@]12C[C@H](O)[C@H]3[C@@H](CCC4=CC(=O)CC[C@@]43C)[C@@H]1CC[C@@H]2C(=O)CO | inactive | –
13 | S=C([S-])NCCNC(=S)[S-].[Mn+2] | – | 1.88 µM (active)
14 | O=C(O)C1(C(=O)Nc2ccc(Cl)cc2Cl)CC1 | inactive | –
15 | C=CCOC(Cn1ccnc1)c1ccc(Cl)cc1Cl (configuration not stated) | inactive | –
16 | CCCOC(=O)NCCCN(C)C | inactive | –
17 | COCCO | inactive | –
18 | C#CCOC(=O)[C@@H](C)Oc1ccc(Oc2ncc(Cl)cc2F)cc1 | inactive | –
19 | CC(=O)[C@H]1CC[C@H]2[C@@H]3CCC4=CC(=O)CC[C@]4(C)[C@H]3CC[C@]12C | – | 93.1 µM (active)
20 | CCN(CC)C(=O)c1cccc(C)c1 | inactive | –
21 | COc1c(Cl)ccc(Cl)c1C(=O)O | inactive | –
22 | CCCCCOC(=O)COc1cc(N2C(=O)C3=C(CCCC3)C2=O)c(F)cc1Cl | inactive | –
23 | CCC(C)OC(=O)N1CCCCC1CCO (configuration not stated) | inactive | –
24 | CCCCOCCOCCOCc1cc2c(cc1CCC)OCO2 | inactive | –
25 | CCOC(=O)COc1cc(-n2ncc(C(F)(F)F)c(C)c2=O)c(F)cc1Cl | inactive | –
26 | CCCN(CCC)c1c([N+](=O)[O-])cc(C(F)(F)F)c(N)c1[N+](=O)[O-] | inactive | –
27 | CC1(C)C(C=C(Cl)Cl)C1C(=O)OCc1cccc(Oc2ccccc2)c1 (configuration not stated) | inactive | –

Each molecule was assayed on Heat shock 70 kDa protein 1 (HSPA1A), gene 3303 (assay: LTEA_HepaRG_HSPA1A: Life Technologies and Expression Analysis (LTEA) Assay for Heat shock 70 kDa protein 1 (HSPA1A) using HepaRG (AID 2283502)). Conditions: mRNA level, 48 h; actives raise or lower the signal.
Procedure, shortened: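 Cells were plated and cultured for 48 h, then switched to serum-free induction medium. Chemicals were added at eight half-log concentrations up to 100 uM for 48 h. RNA was then isolated and HSPA1A measured by qRT-PCR with bidirectional curve fitting against DMSO.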

Row | Structure (SMILES) | outcome | AC50
28 | C#C[C@]1(O)CC[C@H]2[C@@H]3CCC4=CC(=O)CC[C@@H]4[C@H]3CC[C@@]21CC | inactive | –
29 | O=C(O)c1ccccc1 | inactive | –
30 | COC(=O)c1ccccc1C(=O)O | inactive | –
31 | c1ccc2[nH]c(-c3cscn3)nc2c1 | inactive | –
32 | N[C@@H](Cc1cc(I)c(Oc2ccc(O)c(I)c2)c(I)c1)C(=O)O | inactive | –
33 | CCOC(=O)c1ccc(O)cc1 | inactive | –
34 | O=C(Nc1ccc([N+](=O)[O-])cc1Cl)c1cc(Cl)ccc1O | inactive | –
35 | COC(=O)c1ccc(I)cc1S(=O)(=O)NC(=O)Nc1nc(C)nc(OC)n1 | inactive | –
36 | CCCN(CCC)C(=O)SCC | inactive | –
37 | CCCCC(CC)COC(=O)c1ccccc1C(=O)O (configuration not stated) | inactive | –
38 | C[C@]12C[C@H](O)[C@H]3[C@@H](CCC4=CC(=O)CC[C@@]43C)[C@@H]1CC[C@@H]2C(=O)CO | inactive | –
39 | S=C([S-])NCCNC(=S)[S-].[Mn+2] | inactive | –
40 | O=C(O)C1(C(=O)Nc2ccc(Cl)cc2Cl)CC1 | inactive | –
41 | C=CCOC(Cn1ccnc1)c1ccc(Cl)cc1Cl (configuration not stated) | inactive | –
42 | CCCOC(=O)NCCCN(C)C | inactive | –
43 | COCCO | inactive | –
44 | C#CCOC(=O)[C@@H](C)Oc1ccc(Oc2ncc(Cl)cc2F)cc1 | inactive | –
45 | CC(=O)[C@H]1CC[C@H]2[C@@H]3CCC4=CC(=O)CC[C@]4(C)[C@H]3CC[C@]12C | – | 70.2 µM (active)
46 | CCN(CC)C(=O)c1cccc(C)c1 | inactive | –
47 | COc1c(Cl)ccc(Cl)c1C(=O)O | inactive | –
48 | CCCCCOC(=O)COc1cc(N2C(=O)C3=C(CCCC3)C2=O)c(F)cc1Cl | inactive | –
49 | CCC(C)OC(=O)N1CCCCC1CCO (configuration not stated) | inactive | –
50 | CCCCOCCOCCOCc1cc2c(cc1CCC)OCO2 | – | 7.35 µM (active)
51 | CCOC(=O)COc1cc(-n2ncc(C(F)(F)F)c(C)c2=O)c(F)cc1Cl | inactive | –
52 | CCCN(CCC)c1c([N+](=O)[O-])cc(C(F)(F)F)c(N)c1[N+](=O)[O-] | – | 50 µM (active)
53 | CC1(C)C(C=C(Cl)Cl)C1C(=O)OCc1cccc(Oc2ccccc2)c1 (configuration not stated) | inactive | –

The molecules below were run on Hypoxia-inducible factor 1-alpha (Homo sapiens) (UniProt Q16665) (assay: LTEA_HepaRG_HIF1A: Life Technologies and Expression Analysis (LTEA) Assay for Hypoxia-inducible factor 1 (HIF1A) Trancription factor using HepaRG (AID 2283503)). Conditions: mRNA level, 48 h; actives raise or lower the signal.
Procedure, shortened: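 HIF1A transcript level read by qRT-PCR (ACTB, GAPDH, POLR2A normalization) after 48 h chemical exposure of HepaRG cultures. Eight half-log concentrations, top 100 uM, 0.5% DMSO vehicle, duplicates; bidirectional curve fit against DMSO baseline.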

Hypoxia-inducible factor 1-alpha (Homo sapiens), sequence (Q16665 whole entry, looked up): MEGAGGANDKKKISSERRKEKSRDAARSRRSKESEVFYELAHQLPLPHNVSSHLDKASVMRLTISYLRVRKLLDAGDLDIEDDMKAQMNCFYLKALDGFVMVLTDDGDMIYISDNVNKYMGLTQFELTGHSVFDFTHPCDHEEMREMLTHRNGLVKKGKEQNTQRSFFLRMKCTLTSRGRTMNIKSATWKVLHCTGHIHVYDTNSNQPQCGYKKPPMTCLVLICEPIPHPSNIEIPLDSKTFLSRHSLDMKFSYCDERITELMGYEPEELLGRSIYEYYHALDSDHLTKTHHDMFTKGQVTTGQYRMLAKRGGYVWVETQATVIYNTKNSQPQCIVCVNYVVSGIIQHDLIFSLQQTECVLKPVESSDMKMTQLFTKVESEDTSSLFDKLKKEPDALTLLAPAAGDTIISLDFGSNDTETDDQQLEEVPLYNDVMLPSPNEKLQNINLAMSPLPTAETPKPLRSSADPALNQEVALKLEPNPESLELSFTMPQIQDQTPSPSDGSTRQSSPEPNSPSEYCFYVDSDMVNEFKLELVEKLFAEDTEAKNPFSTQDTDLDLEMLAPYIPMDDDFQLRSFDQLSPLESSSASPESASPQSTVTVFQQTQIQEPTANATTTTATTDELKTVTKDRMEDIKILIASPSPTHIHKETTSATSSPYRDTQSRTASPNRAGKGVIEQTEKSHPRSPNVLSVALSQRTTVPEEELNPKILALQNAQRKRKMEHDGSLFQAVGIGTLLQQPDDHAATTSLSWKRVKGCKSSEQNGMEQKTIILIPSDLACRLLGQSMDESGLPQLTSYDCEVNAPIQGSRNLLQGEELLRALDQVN

Row | Structure (SMILES) | outcome | AC50
54 | C#C[C@]1(O)CC[C@H]2[C@@H]3CCC4=CC(=O)CC[C@@H]4[C@H]3CC[C@@]21CC | inactive | –
55 | O=C(O)c1ccccc1 | inactive | –
56 | COC(=O)c1ccccc1C(=O)O | inactive | –
57 | CC(C)(C)[C@@H](O)[C@@H](Cc1ccc(Cl)cc1)n1cncn1 | inactive | –
58 | c1ccc2[nH]c(-c3cscn3)nc2c1 | inactive | –
59 | N[C@@H](Cc1cc(I)c(Oc2ccc(O)c(I)c2)c(I)c1)C(=O)O | – | 0.00253 µM (active)
60 | CCOC(=O)c1ccc(O)cc1 | inactive | –
61 | CCCN(CCC)C(=O)SCC | inactive | –
62 | CCCCC(CC)COC(=O)c1ccccc1C(=O)O (configuration not stated) | inactive | –
63 | C[C@]12C[C@H](O)[C@H]3[C@@H](CCC4=CC(=O)CC[C@@]43C)[C@@H]1CC[C@@H]2C(=O)CO | inactive | –
64 | S=C([S-])NCCNC(=S)[S-].[Mn+2] | – | 3.12 µM (active)
65 | O=C(O)C1(C(=O)Nc2ccc(Cl)cc2Cl)CC1 | – | 50 µM (active)
66 | C=CCOC(Cn1ccnc1)c1ccc(Cl)cc1Cl (configuration not stated) | – | 79.6 µM (active)
67 | CCCOC(=O)NCCCN(C)C | inactive | –
68 | COCCO | inactive | –
69 | C#CCOC(=O)[C@@H](C)Oc1ccc(Oc2ncc(Cl)cc2F)cc1 | inactive | –
70 | CCN(CC)C(=O)c1cccc(C)c1 | inactive | –
71 | COc1c(Cl)ccc(Cl)c1C(=O)O | inactive | –
72 | CCCCCOC(=O)COc1cc(N2C(=O)C3=C(CCCC3)C2=O)c(F)cc1Cl | inactive | –
73 | CCC(C)OC(=O)N1CCCCC1CCO (configuration not stated) | inactive | –
74 | CCCCOCCOCCOCc1cc2c(cc1CCC)OCO2 | inactive | –
75 | CCOC(=O)COc1cc(-n2ncc(C(F)(F)F)c(C)c2=O)c(F)cc1Cl | inactive | –
76 | CCCN(CCC)c1c([N+](=O)[O-])cc(C(F)(F)F)c(N)c1[N+](=O)[O-] | inactive | –
77 | CC1(C)C(C=C(Cl)Cl)C1C(=O)OCc1cccc(Oc2ccccc2)c1 (configuration not stated) | inactive | –

— PubChem BioAssay (EPA / NIEHS)
